Source: PubChem (National Center for Advancing Translational Sciences (NCATS))
An excerpt weighted towards active compounds, which were near 2.7% of everything screened.
HTT prom inh = Primary qHTS for Identification of Small Molecule Inhibitors of Huntingtin Promoter Activity. HEK293 HTT promoter firefly luciferase reporter, 24 h. Potency, µM (top dose mostly 57.5 µM), inactives show at the highest dose activity change, negative = inhibition, hits mostly inhibitors. AID 1508623, 2021. 0.93% of 48,000 active; further: potency means the concentration at half of the fitted maximal effect; nearly all actives have a fitted effect of over 50% in size
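Firefly luciferase readout (Dual-Glo, 10 min RT) after 24 h, 37 °C compound exposure (final up to 57.5 uM) of HEK293 reporter cells cultured 24 h beforehand; PTC124 at 50 uM final as control inhibitor; activity scaled vehicle 0%, zero RLU -100%.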
HTT-AS promoter = Primary qHTS for Identification of Small Molecule Activators of Huntingtin-Antisense Promoter Activity; HEK293 HTT-AS promoter firefly luciferase reporter, 24 h; response scale: percent change from vehicle, -100% = no light; Potency, µM (titrated, usually from 57.5 µM), inactives show top-dose activity change, positive = activation, hits mostly activators; 0.24% of 48,000 active; AID 1508624, 2021; further: potency means the concentration at half of the fitted maximal effect; nearly all actives have a fitted effect of over 55% in size
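Quantitative HTS used concentration series of up to 57.5 uM final on HEK293 luciferase reporter cells, 24 h at 37 degrees C. Readout was Dual-Glo firefly luminescence.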
GALC G270D act = A Novel Cell-Based Assay to Identify Small Molecules for B -Galactocerebrosidase; P54803; 145M-Twi-hGALC-G270D cells (Twitcher mouse brain line with human GALC G270D), HMU-beta-Gal fluorescence, 48 h; Potency, µM (series often up to 57.5 µM), actives largely listed as activators; 0.1% of 45,000 active; AID 1159614, 2016; further: potency means the concentration at half of the fitted maximal effect; 0% is about no effect; nearly all actives have a fitted effect of over 65% in size
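Live 145M-Twi cells (Twitcher mouse brain-derived, GALC-null) stably expressing human GALC-G270D, with a wild-type GALC line, were compound-treated. Residual GALC activity was then read as fluorescence from 0.1 mM final HMU-β-gal at pH 5.2; higher signal means activation.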
NTMT1 inhibitor = Primary qHTS for Inhibitors of N-terminal methyltransferase 1 (NTMT1): MTaseGlo Assay; NTMT1 MTase-Glo SAH luminescence, purified enzyme; Potency, µM (titrated, usually from 114 µM), for inactives: at the top dose activity change, negative = inhibition, hits mostly inhibitors; 2.5% of 59,000 active; AID 1645870, 2021;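 further: potency means the concentration at half of the fitted maximal effect; plate controls were DMSO vehicle for no effect and no enzyme for full effect; nearly all actives have a fitted effect of over 65% in size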
CLK4 inh = Confirmation Assay for Inhibitors of CDC-like Kinase 4 (Kinase-Glo Assay): SAR round 2; 90% of 90 active; shares compounds with NTMT1 inhibitor; AID 493204, 2011; Potency, µM (doses to about 76.9 µM), for inactives: at the highest dose activity, negative = inhibition, actives largely listed as inhibitors; recombinant Clk4, Kinase-Glo ATP luminescence, 4.5 h
Sfp qHTS opt = qHTS Assay for Inhibitos of Bacillus subtilis Sfp phosphopantetheinyl transferase (PPTase): Chemistry Optimization Followup; shares compounds with NTMT1 inhibitor; purified Sfp PPTase enzyme activity, qHTS; Potency, µM (series often up to 114 µM), for inactives: at the highest dose activity change, negative = inhibition, actives largely listed as inhibitors; 78% of 230 active
HM489 growth = qHTS for Inhibitos of Bacillus subtilis Sfp phosphopantetheinyl transferase (PPTase): Chemistry Optimization Followup in B. Subtilis HM489; shares compounds with NTMT1 inhibitor; B. subtilis HM489 (acpS-) growth, BacTiter-Glo, 5 h; Potency, µM (doses to about 114 µM), for inactives: at the highest dose activity change, negative = inhibition, most hits filed as inhibitors; 50% of 220 active
Sfp PPTase gel = Gel-Based Assay for Inhibitos of Bacillus subtilis Sfp phosphopantetheinyl transferase (PPTase): Chemistry Optimization Followup; shares compounds with NTMT1 inhibitor; purified Sfp PPTase, gel-based product detection; Potency, µM (top dose mostly 250 µM), for inactives: top-dose activity change, negative = inhibition, most hits filed as inhibitors; 54% of 220 active; AID 540355, 2011
Sfp SAR2 = qHTS Assay for Inhibitors of Bacillus subtilis Sfp phosphopantetheinyl transferase (PPTase): SAR Round 2; shares compounds with NTMT1 inhibitor; 87% of 230 active; AID 602370, 2012; purified Sfp enzyme, PPTase activity, qHTS; Potency, µM (titrated, usually from 57.1 µM), without a hit: top-dose activity change, negative = inhibition, hits mostly inhibitors
HSD17B4 counter = Extended Characterization of HPGD Inhibitors: Counterscreen Against HSD17b4; Potency, µM (highest dose often 57.1 µM), for the others: top-dose activity change, negative = inhibition, hits mostly inhibitors; shares compounds with NTMT1 inhibitor; 10% of 230 active; purified HSD17B4, estradiol/NAD+, NADH fluorescence
ALDH1A1 inh = Extended Characterization of HPGD Inhibitors: Counterscreen Against ALDH1A1; shares compounds with NTMT1 inhibitor; recombinant ALDH1A1, NADH fluorescence, propionaldehyde/NAD+; Potency, µM (highest dose often 57.1 µM), for the others: at the highest dose activity change, negative = inhibition, actives largely listed as inhibitors; 93% of 230 active
Target sequence (P00352 whole entry, looked up): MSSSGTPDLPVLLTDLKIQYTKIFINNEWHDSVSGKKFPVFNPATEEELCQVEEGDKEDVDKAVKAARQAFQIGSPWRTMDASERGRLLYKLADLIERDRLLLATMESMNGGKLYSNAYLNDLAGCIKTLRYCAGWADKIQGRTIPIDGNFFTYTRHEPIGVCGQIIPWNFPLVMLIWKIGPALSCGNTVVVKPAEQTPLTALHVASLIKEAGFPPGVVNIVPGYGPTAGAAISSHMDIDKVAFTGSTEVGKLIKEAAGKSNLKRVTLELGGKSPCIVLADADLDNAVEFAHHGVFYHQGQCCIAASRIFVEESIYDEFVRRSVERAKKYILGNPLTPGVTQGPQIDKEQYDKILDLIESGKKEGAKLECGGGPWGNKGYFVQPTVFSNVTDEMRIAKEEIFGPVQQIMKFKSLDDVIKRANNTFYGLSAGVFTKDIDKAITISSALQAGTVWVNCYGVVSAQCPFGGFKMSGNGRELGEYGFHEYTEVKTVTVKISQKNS
NNMT inh = Counterscreen qHTS for Inhibitors of N-terminal methyltransferase 1 (NTMT1): NNMT MTaseGlo assay; NNMT MTase-Glo luminescence, SAH detection; Potency, µM (highest dose often 57.1 µM), inactives show at the top dose activity, negative = inhibition, hits mostly inhibitors; shares compounds with NTMT1 inhibitor; 10% of 120 active; AID 1645878, 2021
An asterisk follows results filed as active; i = inactive; ? = inconclusive; · = not tested or not shown; ! = a repeat was not active; [ ] = dose if it differs, or a comment. The call rests on the fitted dose curve; in most records, active means well fitted curve in the direction sought with a large enough effect; inconclusive means small, poorly fitted or top-dose-only effect, or another doubt; inactive means no such curve, though single readings can be large; an effect the other way counts as inactive or inconclusive.

SMILES	HTT prom inh	HTT-AS promoter	GALC G270D act	NTMT1 inhibitor	NNMT inh	others
COc1ccc(Cc2nc3ccccc3[nH]c2=O)cc1	-11%	-21%	i	8%	·
CC(C)(Nc1nc(-c2ccccc2C(F)(F)F)nc2ccccc12)c1ccc(-c2cccc(C(F)(F)F)c2)cc1	·	·	·	0%	·
CC(C)(C)OC(=O)NCCOCCOCCOCCn1ncc2c1CCCC2NC(=O)c1ccccn1 (stereo unspecified)	·	·	·	10%	·
CCc1ccc(OCC(=O)NCc2nc(-c3cccc(C)c3)no2)c(Br)c1	-15%	-18%	i	10%	·
CCOC(=O)c1ccc(NC(=O)c2nsc3ccccc23)cc1	?	-49%	i	?	·
Cc1ccc(-c2nn(C(C)(C)CNC(=O)c3ccncc3)c3ncnc(N)c23)cc1	·	·	·	8%	·
Nc1[nH]nc2nnc(-c3c(-c4ccccc4)nn4ccccc34)cc12	-3%	-18%	·	8.9µM*	11µM*
C[C@@H](Oc1cc(-n2cnc3ccc(OC4CCN(C)CC4)cc32)sc1C(N)=O)c1ccccc1C(F)(F)F	·	·	·	2.2µM*	?
CCOC(=O)c1cccc(NC(=O)CCc2c(C)nc3cc(-c4ccc(Cl)cc4)nn3c2C)c1	?	-79%	i	11%	·
CC(C)(C)c1cccc(NC(=O)Nc2nnc(-c3ccncc3)s2)c1	·	·	·	7%	·
Nc1ncnc2c1nc(N)n2[C@@H]1O[C@H](CO)[C@@H](O)[C@H]1O	·	·	·	125%[57.5 µM]	19%
C#Cc1cccc(Nc2ncnc3cc(OC)c(OC)cc23)c1	·	·	·	-10%	·
CC(C)c1cc2c(c(O)c1O)[C@@]13CCCC(C)(C)C1[C@@H](O)[C@@H]2OC3=O (stereo partly specified)	·	·	·	?	-10%[38.3 µM]
Cc1cc(C)nc(NC(=S)N2CCN(c3cnc4nccn4c3)CC2)c1	·	·	·	?	·	Sfp qHTS opt=19µM*;HM489 growth=?;Sfp PPTase gel=-54%;Sfp SAR2=18µM*;HSD17B4 counter=?;ALDH1A1 inh=-154%
C[C@@H](Oc1cc(-c2cnn(C3CCNCC3)c2)cnc1N)c1c(Cl)ccc(F)c1Cl	?	-25%	·	18µM*	?
O=C1OC2(c3ccc(O)cc3Oc3cc(O)ccc32)c2ccccc21	9%	-7%	i	16%[57.5 µM]	·
COc1ccc2oc(=O)c(-c3nc4ccc(C)cc4[nH]3)cc2c1	22%	8%	i	22%	·
COc1ccc(-n2cnc3cc(C(=O)N4CCCCC4)ccc32)cc1	·	·	·	?	·	HSD17B4 counter=-21%;ALDH1A1 inh=1.4µM*
Cc1cc(C)nc(NC(=S)N2CCN(c3ccccn3)CC2)c1	·	·	·	?	·	Sfp qHTS opt=3.7µM*!;HM489 growth=?;Sfp PPTase gel=32µM*!;Sfp SAR2=16µM*;HSD17B4 counter=-21%;ALDH1A1 inh=27µM*
Cc1ccc(-c2cc(C(=O)Nc3ccc(C#N)cc3)c3ccccc3n2)cc1C	·	·	·	12%	·
Cc1ccnc(NC(=S)N2CCN(c3ccc(N)cc3)CC2)c1	·	·	·	?	·	Sfp qHTS opt=?;HM489 growth=?;Sfp PPTase gel=-46%;Sfp SAR2=10µM*;HSD17B4 counter=?;ALDH1A1 inh=9.6µM*
COc1ccc(C2CC(=O)c3c([nH]c(C(=O)OCc4ccccc4)c3C)C2)cc1 (stereo unspecified)	-18%	-21%	i	-1%	·
